Assay results reported in the supplement of paper PMC13380429.

System: Vero E6 infected with SARS-CoV-2
Assay: inhibition of SARS-CoV-2 cytopathic effect; higher = more antiviral protection, active = above 15
Conditions: 48 h

Measured: inhibition of SARS-CoV-2 cytopathic effect

CC(=O)O[C@]1(C(C)=O)CC[C@H]2[C@@H]3CCC4=CC(=O)CC[C@]4(C)[C@H]3CC[C@@]21C [hydroxyprogesterone-acetate]
inactive: 1 nM -3.23% | 8.33 nM 0.18% | 100 nM -2.75% | 833.33 nM 0.45% | 10000 nM 10.9%

CO[C@H]1/C=C\C=C(/C)C(=O)NC2=CC(=O)C(NCCN(C)C)=C(C[C@@H](C)C[C@H](OC)[C@H](O)[C@@H](C)/C=C(\C)[C@@H]1OC(N)=O)C2=O [alvespimycin]
inactive: 1 nM 0.5% | 8.33 nM 1.37% | 100 nM 0.62% | 833.33 nM 1.28% | 10000 nM 12.4%

O=C(Nc1cccnc1)N1CCC(Cc2cccc(Oc3ccc(C(F)(F)F)cn3)c2)CC1
inactive: 1 nM 0.55% | 8.33 nM -2.38% | 100 nM -1.02% | 833.33 nM 3.15% | 10000 nM -28.6%

Cc1cccc(-c2[nH]c(C(C)(C)C)nc2-c2ccc3nccnc3c2)n1
inactive: 1 nM 3.48% | 8.33 nM -0.18% | 100 nM 0.8% | 833.33 nM 0.91% | 10000 nM 1.69%

O=c1n(CC2CO2)c(=O)n(CC2CO2)c(=O)n1CC1CO1 (stereo not given) [teroxirone]
inactive: 1 nM -1.74% | 8.33 nM -0.65% | 100 nM 0.11% | 833.33 nM 0.34% | 10000 nM 9.05%

Cn1cncc1[C@@](N)(c1ccc(Cl)cc1)c1ccc2c(c1)c(-c1cccc(Cl)c1)cc(=O)n2C [tipifarnib]
inactive: 1 nM 0.24% | 8.33 nM 0.1% | 100 nM 1.79% | 833.33 nM 2.2% | 10000 nM -9.4%

FC(F)(F)c1cc(NC(=S)Nc2ccc(Br)cc2-c2nnn[nH]2)cc(C(F)(F)F)c1
inactive: 1 nM -3.42% | 8.33 nM -1.08% | 100 nM -1.11% | 833.33 nM 3.36% | 10000 nM 0.52%

CCOC(=O)c1c(/C(C#N)=C\N)c2ccc(Cl)c(Cl)c2n1C
inactive: 1 nM -0.1% | 8.33 nM 0.69% | 100 nM 0.36% | 833.33 nM 0.1% | 10000 nM -2.18%

O=C(O)COC(=O)Cc1ccccc1Nc1c(Cl)cccc1Cl [aceclofenac]
inactive: 1 nM 0.39% | 8.33 nM 0.9% | 100 nM 0.17% | 833.33 nM -0.85% | 10000 nM 0.58%

O=C(O)CNC(=O)c1nc(Cl)c2ccccc2c1O
inactive: 1 nM 0.76% | 8.33 nM 0.65% | 100 nM 4.78% | 833.33 nM 2.19% | 10000 nM -0.7%

CCOCCn1c(C2CCN(CCc3ccc(C(C)(C)C(=O)O)cc3)CC2)nc2ccccc21 [bilastine]
inactive: 1 nM -1.57% | 8.33 nM -0.88% | 100 nM -1.39% | 833.33 nM -1.14% | 10000 nM -0.38%

NCCCC[C@@H]1NC(=O)[C@@H](Cc2c[nH]c3ccccc23)NC(=O)[C@H](c2ccccc2)NC(=O)[C@@H]2C[C@@H](OC(=O)NCCN)CN2C(=O)[C@H](Cc2ccccc2)NC(=O)[C@H](Cc2ccc(OCc3ccccc3)cc2)NC1=O [pasireotide]
inactive: 1 nM -6.41% | 8.33 nM -8.12% | 100 nM -5.04% | 833.33 nM -4.91% | 10000 nM -5.41%

N#Cc1ccc(-c2csc(NN=C3CCCC3)n2)cc1 [remodelin]
inactive: 1 nM 0.9% | 8.33 nM 1% | 100 nM 1.18% | 833.33 nM 0.48% | 10000 nM 0.34%

COc1ccc(CNCc2cccc3ccccc23)cc1
inactive: 1 nM -2.74% | 8.33 nM -2.35% | 100 nM -0.58% | 833.33 nM -2.06% | 10000 nM -0.83%

Cc1ccc(C(=O)Nc2ccc(Oc3cc4cnn(C)c4cc3-c3cn[nH]c3)c(F)c2)c(=O)n1-c1ccc(F)cc1
inactive: 1 nM -0.46% | 8.33 nM 1.35% | 100 nM -1.01% | 833.33 nM -1.13% | 10000 nM -2.06%

NC[C@H]1O[C@H](O[C@H]2[C@H](O)[C@@H](O[C@H]3O[C@H](CO)[C@@H](O)[C@H](N)[C@H]3O)[C@H](N)C[C@@H]2N)[C@H](N)C[C@@H]1O [tobramycin]
inactive: 1 nM -1.08% | 8.33 nM 1.78% | 100 nM -0.88% | 833.33 nM 0.11% | 10000 nM 0.19%

CC1(C)CC(=O)c2c(C(F)(F)F)nn(-c3ccc(C(N)=O)c(N[C@H]4CC[C@H](O)CC4)c3)c2C1
inactive: 1 nM 1.9% | 8.33 nM 1.97% | 100 nM -3.3% | 833.33 nM -1.33% | 10000 nM -0.66%
